Measurements reported in the supplement of paper PMC6555819.

test system: RARb homodimer (NR concentration 270 nM); assay: PBM binding z-score (relative to random genomic background probes); higher = stronger binding; sequences stand for … in GC…GCGATTGACAGCGTAGAATGAAGG
Outline: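 Custom Agilent 4×180K protein-binding microarrays carried double-stranded probes, each with a 34-nt variable region. These regions held direct-repeat seeds, single-nucleotide variants, half-site ablations and random human genomic background sequences. Ligand-free nuclear receptor dimers were incubated on the arrays for 1 h, antibodies against each partner (one per run) detected binding, and scanned fluorescence was regression-normalized. Binding z-scores take the random background probes as reference.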

| Sequence | PBM binding z-score |
| --- | --- |
| CCGACTAGGGCATAAGGTTACCATAAGCCAGCCC | 1.76 |
| CCTAGCAGGCCAGGGTCCCTCAAGCATTTCGCTT | -0.427 |
| CGTCAAATTTCAAGGTAACGTAACAGAAAGCAGC | -0.107 |
| AATACAGAGTCACTAGGCCAGAGTAGGTACGAAT | 0.0526 |
| AATACAGGCTCACTAGGCCAGAGTAGGTACGAAT | -0.345 |
| TCATATAGGTAAAAGGTGAAAATCGGTGTGGTAA | 1.58 |
| TGTCAAAGTTCAAAGGTAACATAAGTATCCACAC | 3.83 |
| AGAGTGAGGTTAAGATCAGGGAAACAGAATACAT | 1.46 |
| CCTAGTTGGTCGGGAGGTCACACACCGGATATGA | 4.12 |
| ATAGCAAGGTGATCGTGAGGTCGTTGATACTAAC | 1.29 |
| TCGAGTAGGTTGCCAATGGGGCATTCAGCTTTCT | -0.36 |
| CCGACTGGGGCAGAAAGGTTACCACACCATCCGG | 2.28 |
| ATCTCTATGTAACCAAGTTCAGTGAATGCCGAAC | 1.28 |
| AGAATGACGTTATACGTAGATCAGGGAAGAAAGT | -0.508 |
| ATATGTAGGTTATCGGGTCATTCCGTTTGCGCAT | 3.06 |
| GCGTACGGGTCAAAGGTTATAGCATGAATAGAAT | 3.14 |
| CCACACAGGTGAGAAGGTAACTCAGCCTCGATTA | 0.713 |
| CGTCCAAGGTCAAGGTCAGTTAAAGAGACTCGAA | 5.26 |
| CGAACTAGTTCAGAACAGGACAGTGAAGGATGAT | 0.329 |
| TCATATAAGTAAACAGGTGAAAGTCCGTAAGTTA | 0.596 |
| TCTAGTTGGTCAAACGTCACACACTCGAAATGCG | 0.78 |
| AACTCTAGGTAAAGATAGTTCAGTGAATGCAAAT | 1.06 |
